# Experimental data: the supplement of paper PMC3334620
# Whole data set: some 33,000 sequences, median “E-score (-0.5 to 0.5)” near -0.011, cut for the highest 2% near 0.28. The sample holds the highest values, similar sequences and a random draw of the others, so the mix is not that of the screen.
# Biological target: T1, Gcr1 (UniProt P07261)
# T1 sequence: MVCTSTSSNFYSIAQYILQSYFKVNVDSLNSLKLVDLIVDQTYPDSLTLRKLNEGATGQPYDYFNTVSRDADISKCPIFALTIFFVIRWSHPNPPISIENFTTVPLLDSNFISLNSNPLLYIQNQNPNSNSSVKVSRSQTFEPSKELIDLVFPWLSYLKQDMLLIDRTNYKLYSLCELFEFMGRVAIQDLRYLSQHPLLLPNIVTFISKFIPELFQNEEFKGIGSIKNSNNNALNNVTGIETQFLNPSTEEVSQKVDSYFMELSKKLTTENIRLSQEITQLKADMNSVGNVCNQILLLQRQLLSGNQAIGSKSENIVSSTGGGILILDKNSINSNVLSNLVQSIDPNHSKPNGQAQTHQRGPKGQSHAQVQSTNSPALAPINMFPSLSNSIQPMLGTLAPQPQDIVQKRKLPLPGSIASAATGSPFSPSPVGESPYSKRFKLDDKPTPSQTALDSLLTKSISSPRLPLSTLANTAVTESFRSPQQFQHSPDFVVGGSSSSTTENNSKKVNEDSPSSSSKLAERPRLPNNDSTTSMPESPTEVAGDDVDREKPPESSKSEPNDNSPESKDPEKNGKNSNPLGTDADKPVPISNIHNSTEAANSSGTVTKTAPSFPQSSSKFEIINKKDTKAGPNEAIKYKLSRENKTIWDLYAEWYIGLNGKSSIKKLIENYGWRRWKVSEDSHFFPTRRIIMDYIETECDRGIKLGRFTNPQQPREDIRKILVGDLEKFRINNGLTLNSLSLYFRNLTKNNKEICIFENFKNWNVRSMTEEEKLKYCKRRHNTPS
# Test: PBM E-score (8-mer binding enrichment) (E-score (-0.5 to 0.5)); higher = stronger / more preferred TF binding
# Conditions: protein concentration: 100 nM; construct: GST-full length
# Description: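 Universal 'all 10-mer' protein binding microarrays (Agilent AMADID 015681) probed with GST-tagged S. cerevisiae TFs (full-length or DBD) made by in vitro transcription/translation (PURExpress), about 100-200 nM. Bound TF was detected with fluorescent anti-GST. Each ungapped 8-mer (which stands for itself and its reverse complement) is scored by the PBM enrichment score (E-score), a modified Wilcoxon-Mann-Whitney statistic from -0.5 to +0.5, computed with the Universal PBM Analysis Suite. Scale: above 0.35 generally sequence-specific binding.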
row,Sequence,PBM E-score
1,AAGCACCC,0.283
2,GATTCCTA,0.439
3,ACCAACCA,0.0293
4,ACGTTCTC,-0.172
5,CGCTTTCC,-0.0681
6,CCTGGAAG,0.0765
7,AAAACTGG,0.254
8,AGCCACTG,0.11
9,AAAGCAGC,-0.0508
10,AGCTTCAG,-0.19
11,AAGGATGC,0.313
12,CAGGCGCA,-0.0694
13,AAAGCCAC,0.0178
14,GACCTAGC,-0.152
15,AATAAGAT,0.0233
16,ACCGCCTC,-0.14
17,CGCGGCTC,0.117
18,CCGGTATC,0.288
19,CGCAGGCG,0.00025
20,ACATTCCT,0.0561
21,GCATCCGA,0.33
22,AGGGGAAA,0.0362
23,TCTGCAGA,-0.194
24,GACATTCA,-0.094
25,ATAAGCTA,-0.078

row,Sequence,PBM E-score
1,AGGCGCAG,0.157
2,ACAGCGTC,-0.0458
3,ATAGGATC,0.158
4,ACGCGCCC,0.352
5,GACAGCTA,-0.113
6,CTCCCAAG,0.0273
7,GTATCGCA,-0.00444
8,ACGCCGGA,0.0899
9,GATGCTGC,0.276
10,AAGCACCA,0.0436
11,GCCAGAAA,0.236
12,CCTGCTCA,-0.0926
13,CGTTCCAA,0.03
14,GAACCCCA,0.344
15,GTACTTGA,-0.209
16,GAGCGTCC,0.384
17,GAATGGCC,-0.116
18,GAGGATGC,0.423
19,AGAACCCC,0.0794
20,TTCGCCAA,0.0203
21,CATACGCA,0.0448
22,AAAGAGAA,0.022
23,CATTAAAA,0.306
24,GACGCATA,0.141
25,ATCGAGCG,-0.167

row,Sequence,PBM E-score
1,ACGCAACC,0.121
2,AGTATAAA,0.0707
3,CCAGAATA,0.283
4,AGGGAAGA,-0.198
5,CGCAGAGC,-0.291
6,AGAGCTGG,-0.143
7,TGACGCCA,-0.0776
8,ACCGTCCT,-0.196
9,AGGGCAGG,-0.173
10,TGAAGCCA,-0.0656
11,GATGCTGA,0.312
12,TCCTATAA,0.334
13,GTTAAAAC,-0.0162
14,CAAGAAAA,0.248
15,AGCACCCA,0.351
16,TACCTCTA,0.238
17,GCGGAACA,-0.172
18,ACCAACGG,-0.0789
19,AATGGGAA,0.132
20,CGCAGCAG,0.0351
21,AGGCGTCA,-0.194
22,CCGATACA,0.0692
23,AACAATCC,-0.0423
24,CCCAACGG,-0.0188
25,ACCCCGCC,0.0633

row,Sequence,PBM E-score
1,CCTCCCCG,0.0903
2,ATCCTGTA,0.28
3,GTCCGTAA,0.215
4,GGGGGAGA,-0.233
5,ATTAGACG,0.295
6,GAGGAACA,-0.193
7,GCCCTGGA,-0.0767
8,AAGACGCC,0.349
9,GGTGGGAA,0.0991
10,TAAACCGA,-0.235
11,ATTCCTAA,0.284
12,AGCCTCTA,0.0722
13,ATCCGGAA,0.26
14,GATGGAAA,0.029
15,CAGTGGGC,-0.0102
16,TACCAGGA,0.19
17,GCCAGGTA,0.0834
18,AATGGATG,0.134
19,AACGTCTA,0.00101
20,AATTCCAT,0.191
21,CCGGCACC,0.28
22,TGGCTGAA,0.0392
23,GCAATCGC,-0.113
24,CCAGAAGC,0.357
25,CAACCGGA,0.206

row,Sequence,PBM E-score
1,AGGAATAC,0.0815
2,ACGTTCAC,-0.22
3,ACGAAGCC,0.428
4,CCTTCCGA,-0.12
5,AGTGGCAG,0.287
6,CATTACAG,-0.0702
7,AAGGCTGC,0.302
8,GGGGTTTA,-0.117
9,AGGCGTCG,-0.0284
10,CCATTGGC,0.0633
11,ACGGGAAT,0.111
12,TGAGAAAA,0.0932
13,GATGCTAA,0.372
14,TAGTGGAA,0.42
15,ATAATGGG,0.326
16,GCGCTAAA,0.232
17,GCCGCAGC,0.0591
18,ATAGGATA,-0.0284
19,CCGAGTCA,-0.25
20,CCGTTGAC,-0.121
21,AAGCACCT,0.106
22,ATTTGCAC,0.0134
23,ACCTATAA,0.0515
24,AGCGTCCA,0.437
25,AGGTATCG,0.019

row,Sequence,PBM E-score
1,CGATGCCC,0.0343
2,AATACTGG,0.369
3,CCTAAATC,0.306
4,CCAGGAAG,0.166
5,GTATCTAA,0.16
6,GGAGTAAC,-0.116
7,AGCACCCC,0.131
8,CGCTTCCG,0.291
9,AGCTTCTA,0.297
10,CGCAGCGC,0.15
11,GCTTCCGA,0.386
12,TGGACAAA,0.0886
13,CAAAACGC,0.025
14,ATAGATTC,0.114
15,ATGCTACG,0.0159
16,AGTCCGGA,0.0284
17,AGGCTATC,-0.243
18,AATGCTAC,-0.0602
19,GAGCAATA,0.0781
20,CCACTATC,0.368
21,AACGTCGC,-0.00983
22,GCATCCCA,0.309
23,AGAGCCAC,0.13
24,ATTGAAGA,0.0516
25,CAGCAGCC,0.359

row,Sequence,PBM E-score
1,CGCGAGTC,-0.109
2,ACTACCCA,-0.135
3,AGGGCACC,0.13
4,AAATGGGA,0.194
5,GTTCATAA,0.0771
6,GAAGCGCA,0.129
7,GCCACTCC,-0.045
8,AATAGACT,0.0888
9,ATAGGGTC,-0.162
10,ATAGCTTC,0.249
11,AATTCCAG,0.274
12,GCCCTGTA,0.0785
13,CGGATCAG,0.11
14,CATGCTAC,-0.123
15,CAACAGGA,0.226
16,ATTGGAAC,0.221
17,ACGAAACG,-0.14
18,AAGAATAA,0.0669
19,GATGGCCA,-0.214
20,AAGATGCC,0.31
21,GGGAGCCA,0.387
22,CCCGGGTA,-0.031
23,ATGTTCCA,0.15
